Results from PubChem BioAssay AID2845 (The Scripps Research Institute Molecular Screening Center, 2010).
Among all 2,300 compounds or so, about 2,000 (87%) were called active. The set was probably picked from earlier hits. The list is a sample of the results. Unmarked numbers belong to inactive results. Cut-off read from the data, not from the text of the source: active = activation above about 49%; inactive = the rest.

target: Aryl hydrocarbon receptor (Homo sapiens) (UniProt P35869); assay: AHR activators, confirmation, cell-based, luminescence, luciferase reporter, human (AID 2845); conditions: human cells, AHR-responsive luciferase reporter, at 9 µM, hits give high values;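 note: HepG2 hepatoma cells carrying a DRE-driven firefly luciferase reporter; 0% = vehicle wells and 100% = reference agonist wells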
Sequence (P35869 whole entry, looked up): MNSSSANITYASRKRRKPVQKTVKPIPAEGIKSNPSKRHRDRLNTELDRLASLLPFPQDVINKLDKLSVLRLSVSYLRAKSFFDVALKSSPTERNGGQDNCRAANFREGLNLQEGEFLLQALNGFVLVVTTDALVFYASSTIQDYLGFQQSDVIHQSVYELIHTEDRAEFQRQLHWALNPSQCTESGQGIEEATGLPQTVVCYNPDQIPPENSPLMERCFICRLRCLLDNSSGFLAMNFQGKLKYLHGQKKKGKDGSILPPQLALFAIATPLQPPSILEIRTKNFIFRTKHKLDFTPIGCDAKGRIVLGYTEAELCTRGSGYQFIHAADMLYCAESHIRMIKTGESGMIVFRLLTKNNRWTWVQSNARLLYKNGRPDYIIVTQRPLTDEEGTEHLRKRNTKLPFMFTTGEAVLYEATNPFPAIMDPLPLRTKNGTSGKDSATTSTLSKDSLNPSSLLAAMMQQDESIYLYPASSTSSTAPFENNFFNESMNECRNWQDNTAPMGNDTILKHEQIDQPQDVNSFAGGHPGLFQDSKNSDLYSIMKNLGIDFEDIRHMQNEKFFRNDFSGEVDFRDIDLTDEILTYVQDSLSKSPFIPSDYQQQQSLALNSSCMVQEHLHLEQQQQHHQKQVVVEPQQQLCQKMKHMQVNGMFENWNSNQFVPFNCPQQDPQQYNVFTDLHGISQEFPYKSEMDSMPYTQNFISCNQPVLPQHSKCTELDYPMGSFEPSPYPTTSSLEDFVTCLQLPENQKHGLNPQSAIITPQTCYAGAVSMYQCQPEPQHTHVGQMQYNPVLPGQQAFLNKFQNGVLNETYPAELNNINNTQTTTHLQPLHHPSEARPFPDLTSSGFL

**Q.** Which activation does the source give for `Brc1ccc(C2=CC(c3ccco3)n3ncnc3N2)cc1` (stereo not given) here?
**A.** The activation was 90.4% (active).

**Q.** For `O=C(Nn1c(-c2ccc(Cl)cc2)nc2ccccc2c1=O)c1cccnc1Cl`, which activation is on record?
**A.** Its activation is 28.5%.

**Q.** `CCOc1ccccc1NC(=O)c1cccnc1` was tested. Which activation did it give?
**A.** The activation was 121% (active).

**Q.** How did the activation turn out when `CNC(=O)c1ccc2nc(NC(C)=O)sc2c1` was run?
**A.** The activation was 22.7%.

**Q.** Which activation does the source give for `Cc1noc(C)c1/C=N/Nc1ccc2ccccc2n1` here?
**A.** Its activation is 176% (active).

**Q.** With `C/C(=N\NC(=O)CNc1cccc2ccccc12)c1ccc(Br)s1` as the molecule, how does the activation read?
**A.** The activation was 79.5% (active).

**Q.** Which activation does the source give for `Cc1cc(O)c(C(=O)/C=C/c2c(F)c(F)c(F)c(F)c2F)c(=O)o1` here?
**A.** The activation was 69.7% (active).

**Q.** For `O=C(CC1Nc2ccccc2NC1=O)Nc1ccccc1` (stereo not given), which activation is on record?
**A.** The activation was 119% (active).

**Q.** Which activation does the source give for `COc1cc(CNCc2ccc3c(c2)OCO3)c([N+](=O)[O-])cc1OC` here?
**A.** Its activation is 87.3% (active).

**Q.** `C/C(CC1CC(C)(C)OC1=O)=N/Nc1nc(-c2ccccc2)cs1` (stereo not given) was tested. Which activation did it give?
**A.** The activation was -2.24%.

**Q.** For `O=C(CSc1cccc2cccnc12)N/N=C/c1cccnc1`, which activation is on record?
**A.** Its activation is 21.4%.

**Q.** With `CCOC(=O)c1ccc2[nH]c3c(c2c1)CCCC3NC=O` (stereo not given) as the molecule, how does the activation read?
**A.** The activation was 89.1% (active).

**Q.** How did the activation turn out when `COc1cccc(-c2nc3cc(C)ccc3o2)c1` was run?
**A.** The activation was 47% (active).

**Q.** `O=C(Nc1cccc(Cl)c1)C1CCCN(c2cnccn2)C1` (stereo not given) was tested. Which activation did it give?
**A.** Its activation is 73% (active).

**Q.** With `CCn1c2ccccc2c2cc(NC(=O)C/C(C)=N/NC(=O)c3ccccc3N)ccc21` as the molecule, how does the activation read?
**A.** The activation was 61.5% (active).

**Q.** Which activation does the source give for `OCCNc1nc(Nc2ccc(Cl)c(Cl)c2)nc2ccccc12` here?
**A.** Its activation is 83.8% (active).

**Q.** For `CSc1ccc(C#N)cc1NC(=O)c1ccc(Cl)cc1`, which activation is on record?
**A.** The activation was 86.5% (active).

**Q.** How did the activation turn out when `CC(C(=O)N=Nc1c(O)n(C)c2ccc(Br)cc12)n1cnc2ccccc2c1=O` (stereo not given) was run?
**A.** The activation was 73.7% (active).

**Q.** Which activation does the source give for `CC(C)C(=O)Nc1c(C(=O)c2ccc(F)cc2)oc2ccccc12` here?
**A.** The activation was 84.4% (active).

**Q.** With `C=CCOc1c(Br)cc(/C=N\n2nnnc2N)cc1OC` as the molecule, how does the activation read?
**A.** The activation was 77.9% (active).

**Q.** For `Cc1cccc(Nc2nc(-c3ccccc3)cs2)n1`, which activation is on record?
**A.** The activation was 131% (active).

**Q.** `CC(=O)Nc1ccc(-c2nc3ccccc3o2)cc1` was tested. Which activation did it give?
**A.** Its activation is -4.38%.

**Q.** Which activation does the source give for `Cc1cccc(N=Nc2c(O)[nH]c3ccc(F)cc23)c1` here?
**A.** Its activation is 147% (active).

**Q.** Which activation does the source give for `Cc1ccc(-c2nc(C#N)c(NCCCn3ccnc3)o2)cc1` here?
**A.** Its activation is 107% (active).

**Q.** With `COc1ccc(Nc2nnc(C)c3ccccc23)cc1` as the molecule, how does the activation read?
**A.** The activation was 82.5% (active).

**Q.** `Cn1c(SCC(=O)c2ccccc2)ncc(C(=O)Nc2ccc(F)cc2)c1=O` was tested. Which activation did it give?
**A.** The activation was 120% (active).

**Q.** How did the activation turn out when `Brc1ccc(C2CC(c3ccccc3)=Nc3ccccc3N2)cc1` (stereo not given) was run?
**A.** Its activation is 80.8% (active).

**Q.** How did the activation turn out when `Cn1nc(-c2ccc(Cl)cc2)c2cc(C(=O)NCc3ccco3)sc21` was run?
**A.** Its activation is 148% (active).

**Q.** How did the activation turn out when `COc1ccccc1Nc1ncnc2c1oc1ccccc12` was run?
**A.** Its activation is 132% (active).

**Q.** How did the activation turn out when `C(=N\Nc1ccc2ccccc2n1)/c1ccc2c(c1)OCO2` was run?
**A.** The activation was -10.8%.
